Structures are written as SMILES. In all, about 200,000 compounds went through this assay and about 1,600 (0.8%) were called active.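 How the source made its calls: active means plate Z-score above 3 for both tubulin-high and condensed-nucleus cell shares, with cell loss under 80%, at 10 µM; inactive means the rest, inconclusive results apart.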 Shown is part of a subset that was picked to be rich in actives.

This experiment is described as follows: microtubule stabilizers in HeLa cells, primary screen, imaging, high-content imaging (AID 2205).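 On % tubulin-high responders: anti alpha tubulin signal scored within the nucleus-defined area of each cell.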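 On toxicity: 0% = mean cell density of plate MIN control wells and 100% = no cells.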 Particulars: HeLa tubulin immunostaining HCS, 24 h, at 10 µM; % Hoechst-high responders: measured here: nuclear condensation Hoechst responders, stronger effect = higher value, share of cells brighter than vehicle mean+2SD; % tubulin-high responders: stronger effect = higher value, share of cells brighter than vehicle mean+2SD; toxicity: measured here: cytotoxicity by cell density.
Consider `CCN1/C(=C/c2ccc3ccc(C)cc3[n+]2CC)Sc2ccccc21`, for which the % Hoechst-high responders stood at 2.38%, the % tubulin-high responders is 4.83% (inactive) and the toxicity was 9.09%.
For the compound `CCOc1cc(/C=C(\C#N)c2nc(-c3cccs3)c(NC(C)=O)s2)ccc1O`, the % Hoechst-high responders was determined as 49.3%, the % tubulin-high responders was 16.7% (active) and the toxicity is 32.4%.
The matching figures for `Cc1noc(C)c1S(=O)(=O)Nc1ccc(C(=O)N2CCN(c3ccc(F)cc3)CC2)cc1`: 2.09%, 1.32% (inactive) and 5.68%.
On to `Cc1cc2cc3c(cc2nc1SCC(=O)Nc1c(C)cccc1C)CCC3`, for which the % Hoechst-high responders was found to be 34.5%, the % tubulin-high responders is 47% (active) and the toxicity was 36.2%.
For `CC(Oc1cccc(NC(=O)c2cccs2)c1)C(=O)c1ccccc1` (stereo not drawn) the same measures were 1.24%, 0.929% (inactive) and 5.37%.
Consider `O=C(COC(=O)c1cc(S(=O)(=O)N2CCCCC2)ccc1Cl)NCc1ccco1`, for which the % Hoechst-high responders worked out at 2.04%, the % tubulin-high responders was 2.32% (inactive) and the toxicity was 4.83%.
For `O=C(NNC(=S)NC(=O)c1cn(-c2ccccc2)nc1-c1ccccc1)c1ccncc1` the same measures were 2.91%, 5.93% (inactive) and 6.44%.
In the case of `COc1ccc(C(=O)NN(C)c2nc(-c3ccccc3)cc(C)c2S(C)(=O)=O)cc1`, the % Hoechst-high responders is 3.04%, the % tubulin-high responders is 2.71% (inactive) and the toxicity was found to be 4.33%.
In the case of `Cc1ccc(S(=O)(=O)N(C)C)cc1NC(=O)c1ccccc1Br`, the % Hoechst-high responders turned out to be 2.26%, the % tubulin-high responders is 1.77% (inactive) and the toxicity is 6.59%.
`CCOC(=O)c1cc(NC(=O)c2cccnc2)cc(C(=O)OCC)c1`: the % Hoechst-high responders turned out to be 1.98%, the % tubulin-high responders was 4.37% (inactive) and the toxicity was 5.37%.
For the compound `O=C(c1snnc1-c1ccccc1)N1CCOCC1`, the % Hoechst-high responders came out at 2.21%, the % tubulin-high responders is 5.38% (inactive) and the toxicity was 8.24%.
In the case of `C=CCOC(=O)C1=C(C)NC(SCC(=O)OCC)=C(C#N)C1c1ccc(C)cc1` (stereo not drawn), the % Hoechst-high responders turned out to be 1.55%, the % tubulin-high responders is 2.42% (inactive) and the toxicity was determined as 8.87%.
Consider `Cc1cc(C(=O)OCC(=O)NCc2ccco2)c(C)n1-c1ccccc1`, for which the % Hoechst-high responders was 31.8%, the % tubulin-high responders was 24.1% (active) and the toxicity came out at 57.4%.
With `O=C1CC(N2CCN(c3ccc(F)cc3)CC2)C(=O)N1c1ccccc1` (stereo not drawn), the % Hoechst-high responders was 1.93%, the % tubulin-high responders is 2.61% (inactive) and the toxicity amounted to 4.03%.
Turning to `Cc1ccsc1C(=O)N/N=C/c1ccc([N+](=O)[O-])cc1`, the % Hoechst-high responders amounted to 2.36%, the % tubulin-high responders is 3.58% (inactive) and the toxicity came out at 0.132%.
For `CCOc1cccc(-c2nnc3sc(COc4ccc(OC)cc4)nn23)c1` the same measures were 1.53%, 1.43% (inactive) and 2.39%.
For the compound `CN1CCN(C(=O)/C(=C\c2ccc3c(c2)OCO3)NC(=O)c2cccs2)CC1`, the % Hoechst-high responders was found to be 1.07%, the % tubulin-high responders is 1.67% (inactive) and the toxicity turned out to be 6.65%.
On to `COc1ccc(-n2cc(CN(C)Cc3n[nH]c(=O)[nH]3)c(-c3cccc(F)c3)n2)cc1`, for which the % Hoechst-high responders stood at 0.946%, the % tubulin-high responders was 1.61% (inactive) and the toxicity turned out to be 7.39%.
`Cc1csc(CN(C)C(=O)CC2C(=O)NCCN2CC(C)(C)C)n1` (stereo not drawn): the % Hoechst-high responders is 2.16%, the % tubulin-high responders is 2.8% (inactive) and the toxicity was found to be 7.49%.
Regarding `CC(C)C(=O)Nc1cccc(NC(=S)NC(=O)C(c2ccccc2)c2ccccc2)c1`, the % Hoechst-high responders is 44%, the % tubulin-high responders is 30.3% (active) and the toxicity stood at 36.2%.
With `OCC1(CCOc2ccccc2)CCN(Cc2cn[nH]c2-c2ccccc2)CC1`, the % Hoechst-high responders is 2.29%, the % tubulin-high responders was 2.29% (inactive) and the toxicity was 7.78%.

Source of the values: PubChem BioAssay AID2205 (University of Pittsburgh Molecular Library Screening Center, 2009).
